ID4 binder – binders of human ID4 protein. P47928. small molecule microarray, Flag-ID4 binding, fluorescence F/B. calls only. actives 1.2% (n = 31,000). AID 624137; call rule not given here;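 also: a binder raises fluorescence above local background on the spot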
Target sequence (P47928 whole entry, looked up): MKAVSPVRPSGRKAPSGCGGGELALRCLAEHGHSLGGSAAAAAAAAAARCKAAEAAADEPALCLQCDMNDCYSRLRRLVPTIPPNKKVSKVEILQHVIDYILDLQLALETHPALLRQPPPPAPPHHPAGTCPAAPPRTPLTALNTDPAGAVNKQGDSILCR
p53 PUMA act – re-activators of the mutant p53 pathway; SW480 PUMA-promoter luciferase, p53 mutant reactivation; activation, % at 9.98 µM; actives 1.5% (n = 28,000); in the data active = activation above about 52%; inconclusive = no clear call, values can overlap the other calls
Of the large screens only hits and unclear results are named; the others gave an inactive call. The list is not random: actives were taken first. Their share in the collection is about 2.3%.

COc1ccc(CN(C)C[C@@H]2Oc3ccc(NC(=O)Cc4cn(C)c5ccccc45)cc3C(=O)N([C@H](C)CO)C[C@@H]2C)cc1	none
C[C@@H]1CN([C@@H](C)CO)C(=O)c2cccc(NC(=O)Nc3ccc4c(c3)OCO4)c2O[C@H]1CN(C)C	p53 PUMA act 74
Cc1ccc(-c2noc(CCC(=O)NC(C)(C)C)n2)cc1	p53 PUMA act 61
O=C(NCCNC(=O)c1ccco1)c1ccco1	none
COc1ccc(-n2c(SCC(=O)N(c3ccccc3)c3ccccc3)nc3ccccc3c2=O)cc1	none
C[C@H](CO)N1C[C@H](C)[C@@H](CN(C)C(=O)Nc2ccc(C(F)(F)F)cc2)Oc2c(NC(=O)Nc3cccc4ccccc34)cccc2C1=O	none
C[C@H](CO)N1C[C@H](C)[C@@H](CN(C)C)Oc2ncc(-c3ccncc3)cc2C1=O	none
COc1cccc(NC(=O)CSc2nnnn2C)c1	none
C[C@@H]1CN([C@@H](C)CO)C(=O)c2cc(-c3ccncc3)cnc2O[C@H]1CN(C)C	ID4 binder active (no result: p53 PUMA act)
CC(=O)CCc1ccc(Oc2ccc(C(F)(F)F)cn2)cc1	p53 PUMA act 65
COc1cc(Cl)c(C)cc1NC(=O)C1CCC(=O)N1S(=O)(=O)c1ccc(C)cc1 (stereo unspecified)	none
CCOC(=O)c1c(NC(=S)N(C)Cc2c(C)nn(C)c2C)sc2c1CCCCCC2	ID4 binder active
O=C(COc1ccc(Cl)cc1)Nc1cccnc1	none
COc1ccc(S(=O)(=O)N(CC(N)=O)c2ccc(C)cc2)cc1Br	none
COC(=O)c1c(NC(=S)Nc2ccc([N+](=O)[O-])cc2OC)sc(C)c1C	none
CC(C)n1cnc2c(NCc3ccccc3)nc(NCCCO)nc21	none (no result: ID4 binder)
CCN(CC(=O)Nc1cccc(Cl)c1)S(=O)(=O)c1ccc(Br)cc1	none
CC(C)(C)c1ccc(OCC(=O)Nc2ccccc2C(N)=O)c(Br)c1	p53 PUMA act 85
CCc1c(O)nc(SCC(=O)Nc2ccc(C(C)=O)cc2)[nH]c1=O	ID4 binder active
O=C(CSc1nc(-c2ccccc2)cc(=O)[nH]1)NCC1CCCO1 (stereo unspecified)	ID4 binder active
COC(=O)c1cc(OC)c(OC)cc1NC(=O)COc1ccc(C(C)(C)C)cc1Br	none
COC(=O)c1c(NC(=O)CSc2nnc3ccccn23)sc(C)c1C	ID4 binder active
Nc1nc(SCC(=O)N2CCc3ccccc32)n[nH]1	none
CCOc1ccc(OCC(=O)Nc2ccc(C)cc2[N+](=O)[O-])cc1	none
COc1cc(CCC(=O)O)cc(OC)c1OC	none (no result: ID4 binder)
O=C(O)C(c1ccccc1)N1C(=O)/C(=C/c2ccncc2)SC1=S (stereo unspecified)	none
COc1ccccc1NC(=O)Cc1c(OC)ccc2cc(Br)ccc12	none
Cn1c(SCC(=O)Nc2c(F)cc(F)cc2Br)nnc1-c1cnccn1	none
CCOc1cccc2cc(C(=O)NCc3ccco3)c(=O)oc12	none
COC(=O)c1ccccc1NC(=O)COc1ccc(C(C)C)cc1Br	p53 PUMA act 54
CC(C)(C)c1ccc(OCC(=O)Nc2cccnc2)c(Br)c1	p53 PUMA act 70
COc1ccccc1OCC(=O)Nc1cccc(-c2nnc(-c3ccco3)o2)c1	p53 PUMA act 62
CCC(=O)N(C)C[C@H]1Oc2ncc(C#Cc3ccncc3)cc2C(=O)N([C@H](C)CO)C[C@H]1C	none
COc1cccc2cc(C(=O)Nc3cccc(Cn4cccn4)c3)c(=O)oc12	p53 PUMA act 57
O=C(NCc1nc2ccccc2[nH]1)C1=C[C@@H](C2CC2)C[C@@H](OCc2ccc(CO)cc2)O1	none (no result: p53 PUMA act)
COc1ccc2nc(/N=C(/N)NC(=O)N3c4ccccc4Sc4ccccc43)nc(C)c2c1	none
CCCn1nnc(NC(=O)COc2ccc(C)cc2)n1	none
CC(C)OC(=O)c1cn(Cc2c(F)cccc2F)c2sc(-c3ccc(NC(=O)C(C)C)cc3)c(CN(C)Cc3ccccc3)c2c1=O	ID4 binder active
C[C@@H]1CN([C@@H](C)CO)C(=O)c2cc(-c3cccnc3)cnc2O[C@@H]1CN(C)C	none (no result: p53 PUMA act)
O=C(CN1CCOCC1)Nc1ccccc1[N+](=O)[O-]	none
COc1cc2c(cc1OC)CN(C(=O)CSc1n[nH]c(N)n1)CC2	ID4 binder active
Cc1ccc(N(Cc2cc3ccccc3[nH]c2=O)C(=O)c2cccnc2)cc1	none
Cc1ccc(OCC(=O)Nc2cccc(C(=O)O)c2)c(Br)c1	none
COc1ccc(CC(=O)Nc2cccc(-c3nnc(-c4ccc(C)cc4)o3)c2)cc1OC	none
CC(CNC(=O)c1ccco1)NC(=O)c1ccco1 (stereo unspecified)	ID4 binder active
CCc1cc2c(=O)n(CC(=O)Nc3cc(OC)ccc3OC)cnc2s1	none
COC(=O)c1c(NC(=S)Nc2ccc(CC(=O)O)cc2)sc(C)c1C	ID4 binder active
COc1ccc2cc(CCC(C)=O)ccc2c1	none (no result: p53 PUMA act)
CC(C)Oc1ccc2c(=O)cc(-c3ccccc3)oc2c1	none (no result: ID4 binder)
O=C(CSc1nc(-c2ccccc2)cc(=O)[nH]1)Nc1ccccc1	none
C[C@@H]1CN([C@@H](C)CO)C(=O)c2cc(C#Cc3ccncc3)cnc2O[C@H]1CN(C)C(=O)CN(C)C	ID4 binder active
Cc1ccc(C)c(OCC(=O)Nc2cc(C(=O)O)cc(C(=O)O)c2)c1	none
C[C@@H]1CCCCO[C@@H](CN(C)Cc2ccncc2)[C@H](C)CN([C@H](C)CO)C(=O)c2cc(NC(=O)Nc3ccccc3)ccc2O1	ID4 binder active
CCc1c(C)sc(NC(=O)C2CC(c3cc(Cl)c(OC)cc3OC)=NO2)c1C#N (stereo unspecified)	none
COc1ccccc1OCC(=O)Nc1cccc(-c2nnc(-c3ccccc3)o2)c1	p53 PUMA act 95
C=CC(C)(O)CC(/C=C(\C)CC(/C=C(\C)CCC=C(C)C)OC(C)=O)OC(C)=O (stereo unspecified)	none
O=[N+]([O-])c1cc(C(F)(F)F)ccc1NCCNS(=O)(=O)c1ccc(Br)cc1	none
O=C(COc1cc(Cl)c(Cl)cc1Cl)Nc1cccnc1	p53 PUMA act 117
C[C@@H]1CN([C@H](C)CO)C(=O)c2cc(C#Cc3cccnc3)cnc2O[C@H]1CN(C)Cc1cccnc1	none
CC1(C)C=Cc2cc3ccc(=O)oc3cc2O1	p53 PUMA act 58 (no result: ID4 binder)
CC(C)Oc1ccc2c(=O)c3cc(C(=O)O)ccc3oc2c1	p53 PUMA act 71
CCOC(=O)c1c(NC(=O)CSc2nnc3ccc4ccccc4n23)sc(C)c1C	none
C[C@H](CO)N1C[C@H](C)[C@H](CN(C)C(=O)Nc2ccccc2)OCCCC[C@H](C)Oc2ccc(NC(=O)Nc3ccccc3)cc2C1=O	none
CC(C)c1onc(-c2c(Cl)cccc2Cl)c1COc1ccc(/C=C/c2cccc(C(=O)O)c2)c(Cl)c1	p53 PUMA act 67
C[C@H]1CN([C@@H](C)CO)C(=O)c2cc(-c3cccnc3)cnc2O[C@@H]1CN(C)C	ID4 binder active (no result: p53 PUMA act)
N#Cc1c(-c2ccccc2)nc(SCC(=O)Nc2ccc(Oc3ccccc3)cc2)[nH]c1=O	none
Cc1cc(C)c(S(=O)(=O)NCC(=O)Nc2ccc(I)cc2)c(C)c1	none
CC(C)(C)NS(=O)(=O)c1ccc(NC(=O)COc2ccc3ccccc3c2Br)cc1	none
O=c1c(-c2ccc(O)cc2)coc2cc(O)cc(O)c12	p53 PUMA act 53
Cc1ccc2nc(-c3cccc(NC(=O)COc4ccccc4)c3C)oc2c1	none
Cc1ccc(NC(=O)COc2cc(C)c(Br)c(C)c2)c([N+](=O)[O-])c1	none
CC(=O)Nc1ccc(NC(=O)CNS(=O)(=O)c2c(C)cc(C)cc2C)cc1	ID4 binder active

Assay outcomes: PubChem, Broad Institute
